Counter-ions that a name gives are not always drawn.
Experiments:
[1] = target: IKZF1 (dCK*-IKZF1 fusion in HEK293FT) (UniProt Q13422); experiment: inhibition of IKZF1 HTRF signal (DMSO = 0%, pomalidomide 10 uM = 100%); higher = lower IKZF1 protein level; details: compound concentration: 5 uM, overnight (~20 h)
Procedure, shortened: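 For percent inhibition of IKZF1 signal, each plate was normalised to vehicle and to a reference degrader. Cells were HEK293FT stably expressing an IKZF1 fusion, plated at 2000/well in 384-well format and treated overnight at 37 °C with 5 μM compound, one well each. Lysates were probed overnight with a commercial HTRF total-IKZF1 antibody kit, with the 665/620 nm ratio background-subtracted and vehicle and degrader fixed at 0% and 100%.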

HEK293FT dCK*-only = experiment: relative growth in counter assay (no AraC = 100%, AraC + DMSO = 0%); higher = more growth rescue independent of IKZF1; details: compound concentration: 5 uM; AraC concentration: 0.3 uM; overnight pretreatment + 4 days AraC
Procedure, shortened: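 HEK293FT cells carrying only an engineered kinase construct were plated at 300 per well (384-well) and given 5 μM compound 2 h later. Following overnight at 37 °C, a nucleoside suicide substrate (0.3 μM) plus medium was added for 4 days. Hoechst 33342-stained nuclei were imaged and counted on day 5, with 100% assigned to wells without suicide substrate and 0% to substrate plus vehicle on each plate.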

HEK293FT dCK*-IKZF1 = experiment: relative growth recovery (pomalidomide 10 uM = 100%, DMSO = 0%); higher = more growth rescue (IKZF1 fusion degradation); details: compound concentration: 5 uM; AraC concentration: 0.3 uM; overnight pretreatment + 4 days AraC
Procedure, shortened: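 Means of duplicates from different days are given for growth recovery, normalised per plate against a reference degrader and vehicle. The reference degrader set the 100% level and vehicle the 0% level. HEK293FT cells stably expressing a deoxycytidine kinase–IKZF1 fusion (300/well, 384-well) received 5 μM compound 2 h after seeding and, after overnight at 37 °C, 0.3 μM of a nucleoside suicide substrate plus medium for 4 days. Nuclei stained with Hoechst 33342 were then counted by whole-well imaging on day 5.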

Chain of IKZF1 (dCK*-IKZF1 fusion in HEK293FT) (Q13422 whole entry, looked up, the tested form may be a part): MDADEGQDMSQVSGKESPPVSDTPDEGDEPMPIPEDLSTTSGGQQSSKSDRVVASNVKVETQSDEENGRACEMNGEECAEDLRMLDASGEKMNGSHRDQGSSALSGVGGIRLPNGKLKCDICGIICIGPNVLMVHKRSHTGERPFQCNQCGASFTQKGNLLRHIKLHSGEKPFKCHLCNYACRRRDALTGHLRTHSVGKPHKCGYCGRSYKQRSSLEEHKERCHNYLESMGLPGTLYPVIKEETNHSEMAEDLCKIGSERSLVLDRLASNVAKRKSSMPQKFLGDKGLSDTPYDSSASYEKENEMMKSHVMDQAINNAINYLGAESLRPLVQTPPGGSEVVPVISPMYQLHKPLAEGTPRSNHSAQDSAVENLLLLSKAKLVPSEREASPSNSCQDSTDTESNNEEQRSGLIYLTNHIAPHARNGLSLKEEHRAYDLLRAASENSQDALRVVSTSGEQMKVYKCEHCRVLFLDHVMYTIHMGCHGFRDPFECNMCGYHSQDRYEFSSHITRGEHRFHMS

SMILES	inhibition of IKZF1 HTRF signal [1]	relative growth in counter assay (HEK293FT dCK*-only)	relative growth recovery (HEK293FT dCK*-IKZF1)
CC(C)c1ccc(NC(=O)Cn2cnc3c2c(=O)n(C)c(=O)n3C)cc1	12.2%	-3.63%	-1.03%
O=C2[C@]([C@]3=CC(Cl)=CC=C3OC)(F)C1=CC=C(C(F)(F)F)C=C1N2 [flindokalner]	-26.1%	-5.3%	-1.65%
O=C1NCN(c2ccccc2)C12CCN(CCCC(c1ccc(F)cc1)c1ccc(F)cc1)CC2 [Fluspirilene]	-2.73%	5.04%	-0.815%
O=C1Nc2c(ccc(Cl)c2Cl)C1=NO	-26.5%	-8.31%	-2.38%
CC(C)(C#N)c1ccc(N2C(=O)OCc3cnc4ccc(-c5cnc6ccccc6c5)cc4c32)cc1	17.1%	3.56%	-2.14%
O=C(c1ccc(Nc2nccc(-c3cc4ccccc4s3)n2)cc1)N1CCC(N2CCCC2)CC1	-31.3%	-35.2%	-14.3%
Cc1coc2c1C(=O)C(=O)c1c-2ccc2c(C)cccc12 [Tanshinone I]	-2.3%	-6.51%	-3.83%
COc1ccc(NS(=O)(=O)c2ccc(N=Nc3ccc(O)c(C(=O)O)c3)cc2)nn1 [salazodine]	-2.92%	6.32%	-2.83%
Clc1ccc(COC(Cn2ccnc2)c2ccc(Cl)cc2Cl)c(Cl)c1 (stereo unspecified)	-32.3%	-7.63%	-6.23%
CN(C)C(=O)C(CCN1CCC(O)(c2ccc(Cl)cc2)CC1)(c1ccccc1)c1ccccc1 [Loperamide HCl]	3.48%	-7.07%	-1.04%
COc1cc(N2CCN(CCOCCOCCNC(=O)CNc3cccc4c3C(=O)N(C3CCC(=O)NC3=O)C4=O)CC2)ccc1Nc1ncc(Cl)c(Nc2ccccc2S(=O)(=O)C(C)C)n1 (stereo unspecified)	34.1%	-27.8%	-4.32%
Oc1c(Cl)cc(Cl)cc1Sc1cc(Cl)cc(Cl)c1O	7.52%	-3.52%	-1.73%
CN1CCC[C@@H]1CCO[C@](C)(c1ccccc1)c1ccc(Cl)cc1 [Clemastine Fumarate]	6.24%	4.09%	2.26%
Cc1cccc(CCN2CCC(C(=O)c3ccc(NS(C)(=O)=O)cc3)CC2)n1	-18.6%	-7.85%	-0.45%
COC(=O)Nc1nc2cc(C(=O)c3ccc(F)cc3)ccc2[nH]1	-13.6%	-8%	-4.8%
COC(=O)Nc1nc2cc(C(=O)c3cccs3)ccc2[nH]1 [nocodazole]	-12%	-33%	-11.6%
CCCOc1ccc2nc(NC(=O)OC)[nH]c2c1	-18.4%	-15.2%	-2.92%
CCCCCCCC[N+](C)(C)Cc1ccccc1 [benzyldimethyloctylammonium]	-57.3%	4.74%	5.02%
Cc1cccc(Nc2nc(-c3ccncc3)cs2)c1	-51.1%	-8.26%	-0.535%
CSc1nc2cc(Cl)c(Oc3cccc(Cl)c3Cl)cc2[nH]1	-43%	2.75%	0.015%
CC(CCc1ccc(O)cc1)NCCc1ccc(O)c(O)c1 (stereo unspecified) [Dobutamine HCl]	18.6%	-5.22%	-1.12%

SMILES	inhibition of IKZF1 HTRF signal [1]	relative growth in counter assay (HEK293FT dCK*-only)	relative growth recovery (HEK293FT dCK*-IKZF1)
O=c1c(-c2ccccc2)c1-c1ccccc1 [diphencyprone]	-25.4%	-31.8%	-11.2%
CCNC(=O)Nc1ccc(-c2nc3c(c(N4CCOC[C@@H]4C)n2)CCN(C2COC2)C3)cc1	68.5%	-31.5%	-12.3%
CCn1c(=O)[nH]c2ccccc21	-34.6%	-8.57%	0.15%
CO[C@H]1CC(O[C@@H]2/C(C)=C/C[C@@H]3C[C@@H](C[C@]4(CC[C@H](C)[C@@H](C5CCCCC5)O4)O3)OC(=O)[C@@H]3C=C(C)/C(=N/O)[C@H]4OC/C(=C\C=C\[C@@H]2C)[C@]43O)O[C@@H](C)C1O (stereo partly specified)	-24.5%	10.4%	-2.14%
COc1cc(C(=O)NS(=O)(=O)c2ccccc2C)ccc1Cc1cn(C)c2ccc(NC(=O)OC3CCCC3)cc12 [Zafirlukast]	-43.3%	-15.2%	-5.17%
Nc1nc2c(ccc3ccccc32)s1	-31%	4.08%	0.375%
CC(=O)Oc1ccccc1C(=O)Nc1ncc([N+](=O)[O-])s1 [Nitazoxanide]	18.8%	-4.25%	1.91%
c1cncc(CN2CCC(n3ncc4c(N5CCOCC5)nc(-c5ccc6[nH]ccc6c5)nc43)CC2)c1	30.4%	-26.4%	-11.3%
O=C(CCCCCCC(=O)NO)NO	-47.9%	-7.76%	-0.655%
N=c1ccn2c(n1)O[C@H]1[C@H](O)[C@@H](CO)O[C@H]12 [Cyclocytidine HCl]	-19.3%	-34%	-12.9%
CC[C@]1(O)C[C@H]2CN(CCc3c([nH]c4ccccc34)[C@@](C(=O)OC)(c3cc4c(cc3OC)N(C)[C@H]3[C@@](O)(C(N)=O)[C@H](O)[C@]5(CC)C=CCN6CC[C@]43[C@@H]65)C2)C1 [Vindesine Sulfate]	-14%	-34.3%	-11.6%
CC(=C\c1ccc(Cl)cc1)/C(C)=N/O	-25.6%	-1.62%	-3.61%
COc1cc(N2CCC(N3CCN(C(=O)CNc4cccc5c4C(=O)N(C4CCC(=O)NC4=O)C5=O)CC3)CC2)ccc1Nc1ncc(Cl)c(Nc2ccccc2P(C)(C)=O)n1 (stereo unspecified)	111%	-29.6%	-0.385%
O=C(Nc1ccc(S(=O)(=O)Nc2nccs2)cc1)C(c1ccccc1)c1ccccc1	-31.6%	-2.35%	-3.39%
CC(CNC1CCCCC1)OC(=O)c1ccccc1 (stereo unspecified) [hexylcaine]	-36.3%	0.35%	-0.215%
CN1C(=O)/C(=C2/C(=O)Nc3ccccc32)c2ccccc21 [Meisoindigo]	-22.1%	-7.74%	-3.15%
COc1cc(/C=C2\CCC/C(=C\c3ccc(O)c(OC)c3)C2=O)ccc1O [cyclovalone]	-30.9%	-31.6%	2.27%
CCN(CC)CCCC(C)Nc1ccnc2cc(Cl)ccc12 (stereo unspecified) [Chloroquine Diphosphate]	-13.4%	1.31%	0.365%
COc1ccc2c(C)nc(Nc3nc(C)c(C)c(O)n3)nc2c1 [madrasin]	-28.1%	6.01%	0.18%
CC[C@H](CO)Nc1nc(Nc2cccc(-c3ccccn3)c2)c2ncn(C(C)C)c2n1	-29.5%	-0.26%	-2.95%
CCOC(=O)Nc1ccc2c(c1)N(C(=O)CCN1CCOCC1)c1ccccc1S2 [moracizine]	-24.3%	-9.21%	-0.545%

SMILES	inhibition of IKZF1 HTRF signal [1]	relative growth in counter assay (HEK293FT dCK*-only)	relative growth recovery (HEK293FT dCK*-IKZF1)
Cc1cccc(C)c1NC(=O)CN1CCN(CCCC(c2ccc(F)cc2)c2ccc(F)cc2)CC1 [lidoflazine]	-30.1%	35.6%	36.1%
CC(C)(C)C1CCc2c(sc(NC(=O)c3ccco3)c2C(=O)O)C1 (stereo unspecified)	-23.8%	-8.81%	-0.515%
CN(C)c1ccc(C(=C2C=CC(=[N+](C)C)C=C2)c2ccc(N(C)C)cc2)cc1	-12.9%	-35.1%	-13.1%
Cc1cc(N2CCCCC2)nc2ccccc12	-32%	-2.77%	-1.01%
CO[C@H]1/C=C/O[C@@]2(C)Oc3c(C)c(O)c4c(O)c(c5c(c4c3C2=O)=NC2(CCN(CC(C)C)CC2)N=5)NC(=O)C(C)=CC=CC(C)[C@H](O)[C@@H](C)[C@@H](O)[C@@H](C)[C@H](OC(C)=O)[C@@H]1C (stereo partly specified) [Rifabutin]	0.83%	3.92%	-0.05%
CO[C@@H]1[C@@H](OC2O[C@H](C)[C@@H](O[C@H]3C[C@@](C)(O)[C@@H](O)[C@H](C)O3)[C@H](N(C)C)[C@H]2O)[C@@H](CC=O)C[C@@H](C)[C@@H](O[C@H]2CC[C@H](N(C)C)[C@@H](C)O2)/C=C/C=C/C[C@@H](C)OC(=O)C[C@H]1O (stereo partly specified)	-29.9%	-5.7%	2.43%
COC(=O)C1=C(C)NC(C)=C(C(=O)OCC(C)C)C1c1ccccc1[N+](=O)[O-] (stereo unspecified) [Nisoldipine]	-28.1%	-8.81%	-3.19%
CC1(C)C(/C=C/C=C/C=C/C=C2/N(CCCCS(=O)(=O)[O-])c3ccc4ccccc4c3C2(C)C)=[N+](CCCCS(=O)(=O)[O-])c2ccc3ccccc3c21 [Cardiogreen]	-28.9%	-5.7%	0.4%
CSc1ccc2c(c1)N(CCC1CCCCN1C)c1ccccc1S2 (stereo unspecified)	-29%	7.95%	-4.45%
[2H]C([2H])([2H])C(O)(CCO[C@@H](C)[C@H]1CC[C@H]2/C(=C/C=C3/C[C@@H](O)C[C@H](O)C3=C)CCC[C@]12C)C([2H])([2H])[2H] [maxacalcitol]	-24.6%	9.68%	7.53%
CC(C)(C)C1=CC=C(CN(C)[C@H](C(N[C@H]([C@](NC(C)(C)C)=O)CC2=CC=C(OCC3=CC=CC=C3)C=C2)=O)CC(C)C)C=C1	-24.5%	1.14%	-2.38%
Cc1c(-c2ccccc2F)[nH]c(N)c1C#N	-50.1%	0.99%	0.445%
NC(=O)NC(=O)Cc1ccccc1	-29.1%	4.08%	-2.01%
Oc1c(Cl)cc(Cl)c2cccnc12	-21.5%	-3.56%	-0.1%
C1CCC(C(CC2CCCCN2)C2CCCCC2)CC1 (stereo unspecified)	11.6%	-1.13%	-2.33%
CC(=NNc1nnc2c(n1)[nH]c1c(C)cccc12)c1ccccn1	40.7%	-31.6%	-12.7%
CCCCCCCCCCCCC[N+](C)(C)Cc1ccccc1	7.81%	-14.8%	-5.53%
CSCC[C@H](N)C(=O)O [L-methionine]	-9.26%	-0.43%	1.19%
CC1(C)Oc2ccc(C#N)cc2[C@@H](N2CCCC2=O)[C@@H]1O.CC1(C)Oc2ccc(C#N)cc2[C@H](N2CCCC2=O)[C@H]1O [levcromakalim]	-32.9%	4.22%	-0.84%
CO[C@H]1/C=C/O[C@@]2(C)Oc3c(C)c(O)c4c(O)c(cc(O)c4c3C2=O)NC(=O)/C(C)=C\C=C\[C@H](C)[C@H](O)[C@@H](C)[C@@H](O)[C@@H](C)[C@H](OC(C)=O)[C@@H]1C [Rifamycin SV Sodium]	-36.7%	2.23%	0.23%

— the supplement of paper PMC12340641
